The list is not random: actives were taken first. Their share in the collection is about 7.3%.
Rab9 prom act: activators of Rab9 promoter. Huh7 Rab9 promoter-luciferase reporter, luminescence, 24 h. Potency, µM (highest dose often 9.22 µM), hits mostly activators. 320,000 tested, 2.8% active; further: nearly all actives have a fitted effect of over 60% in size
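Stable Rab9-luc Huh7, 1500 cells/well, 2 h settle; cmpd in DMSO, 24 h, 37 °C/5% CO2; luciferase reagent 10 min RT; luminescence.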
NPC1 promoter act: activates the NPC1 promoter; Huh7 NPC1 promoter luciferase reporter, 24 h; Potency, µM (top dose mostly 9.22 µM), hits mostly activators; 320,000 tested, 2.4% active; further: nearly all actives have a fitted effect of over 60% in size
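In 1536-well qHTS, Huh7 cells harboring an NPC1 promoter–luciferase construct received compound for 24 h; activation was quantified by luminescence following luciferase reagent addition.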
ELG1 genotox: inducers of genotoxicity in HEK293T ELG1-luciferase cells; 330,000 tested, 1.3% active; AID 504466; HEK293T ELG1-luciferase reporter, luminescence, 16 h; Potency, µM (doses to about 46 µM), hits mostly activators; further: nearly all actives have a fitted effect of over 60% in size
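Genotoxicity was scored as increased ELG1-luciferase reporter signal, measured by ONE-Glo luminescence (30 min, room temperature). Compound or vehicle exposure of the HEK293T reporter cells lasted 16 hr at 37°C.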
FLuc modulator: counter-screen for miR-21 project: firefly luciferase inhibitors or activators; P08659; purified FLuc, Km substrates, luminescence inhibition; Potency, µM (doses to about 57.5 µM), hits mostly inhibitors; 360,000 tested, 6.9% active; further: nearly all actives have a fitted effect of over 55% in size
Target sequence (P08659 whole entry, looked up): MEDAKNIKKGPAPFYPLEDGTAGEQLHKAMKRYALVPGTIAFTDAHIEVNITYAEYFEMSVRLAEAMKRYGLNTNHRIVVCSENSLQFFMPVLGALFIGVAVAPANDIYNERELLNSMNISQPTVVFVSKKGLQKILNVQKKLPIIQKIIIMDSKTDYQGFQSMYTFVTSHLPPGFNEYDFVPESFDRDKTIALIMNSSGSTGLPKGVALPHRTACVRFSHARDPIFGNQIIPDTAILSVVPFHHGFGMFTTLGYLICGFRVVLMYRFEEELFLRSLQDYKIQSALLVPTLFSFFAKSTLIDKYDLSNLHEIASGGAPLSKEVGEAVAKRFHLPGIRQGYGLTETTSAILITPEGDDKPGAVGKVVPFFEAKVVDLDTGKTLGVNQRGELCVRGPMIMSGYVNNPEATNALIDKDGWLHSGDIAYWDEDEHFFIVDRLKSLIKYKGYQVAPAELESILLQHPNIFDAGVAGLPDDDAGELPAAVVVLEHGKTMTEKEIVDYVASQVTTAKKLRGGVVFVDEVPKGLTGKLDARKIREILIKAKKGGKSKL
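Purified P. pyralis luciferase (10nM final) with 10uM D-luciferin and 10uM ATP (Km levels) in 50mM Tris acetate pH 7.5, 10mM Mg acetate, 0.01% Tween-20, 0.05% BSA; qHTS 6-point titration, ~60 µM downward; luminescence read.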
SMN2 splice up: increases expression of the SMN2 splice variant; HEK293 SMN2-luciferase splicing reporter, luminescence, 30-36 h; Potency, µM (titrated, usually from 46.1 µM), usual class: activators; 210,000 tested, 2.8% active; further: nearly all actives have a fitted effect of over 55% in size
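qHTS luciferase splicing reporter: luminescence rises when SMN2 exon 7 is included in transfected HEK293 cells. Compound exposure lasted 30-36 h at 37C, with 4.5 mM final sodium butyrate as control, followed by a ONE-Glo read.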
Luc counter: blocks Kinase-Glo luciferase, a counter-screen artifact; Q27757; 200,000 tested, 0.28% active; Kinase-Glo luciferase, ATP luminescence, 8 min; Potency, µM (top dose mostly 38.3 µM), actives largely listed as inhibitors; further: nearly all actives have a fitted effect of over 60% in size
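Light output from Kinase-Glo luciferase with luciferin and 10 uM ATP in 50 mM imidazole pH 7.2, KCl, MgCl2, Tween 20, BSA; compound pin-delivered, 8-min ambient incubation, then luminescence read.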
Hits are given with their value; – = inactive; ? = inconclusive; · = no result shown; ! = repeats disagree; [ ] = another dose, or the depositor's remark. The call rests on the fitted dose curve; in most records, active means well fitted curve in the direction sought with a large enough effect; inconclusive means small, poorly fitted or top-dose-only effect, or another doubt; inactive means no such curve, though single readings can be large; an effect the other way counts as inactive or inconclusive.

SMILES	Rab9 prom act	NPC1 promoter act	ELG1 genotox	FLuc modulator	SMN2 splice up	Luc counter
COc1cccc(C(=O)N=c2sc3c(C)ccc(OC)c3n2C)c1	0.71µM	0.71µM	0.65µM	0.67µM	2.8µM	?
Cc1ccc(C(=O)Nc2ccc(N3CCN(C)CC3)cc2)c(Cl)c1	3.5µM	3.5µM	?	24µM	·	·
O=C(NCc1cccs1)c1cc2c(s1)CCCC2	?	?	20.6µM	12µM	11.2µM	–
Cn1c(NNC(=O)c2ccc(C(C)(C)C)cc2)cc(=O)n(C)c1=O	–	–	–	–	–	–
COc1ccccc1N/N=C1\COC(C)(C)CC1=O	–	–	?	?	·	·
O=C(Nc1ccccc1NC(=O)c1ccc(F)cc1)c1ccc(F)cc1	–	–	–	–	·	·
C[C@H](CCC(=O)O)C1CC[C@H]2C3CC[C@@H]4C[C@H](O)CC[C@]4(C)C3C[C@H](O)[C@]12C (some centres not stated)	·	·	·	·	–	·
COc1ccc(-c2coc3c(O)c(OC)ccc3c2=O)cc1	·	·	·	·	1.6µM	–
COc1ccc(C(=O)Nc2ccccc2C(=O)Nc2ccncc2)cc1	?	?	?	1.7µM	·	·
Cc1cc(C)nc(N2C(=O)CC(C(C)c3ccccc3)C2=O)n1 (configuration not stated)	–	–	–	–	–	–
CCOC(=O)c1c(C)[nH]c(N=Nc2ccccc2)c1C	?	?	12µM	12µM	–	–
COc1ccccc1Nc1nnc(SCC2CCCCO2)s1 (configuration not stated)	2.5µM	3.5µM	?	1.5µM	?	8.9µM
Cc1cccc(NC(=O)/C(C#N)=C/c2ccc(F)cc2)n1	–	–	–	5.4µM	·	·
Cc1nc(NC2CCCCC2)c2nc(-c3ccccc3)n(CCN3CCCCC3)c2n1	·	·	·	·	–	–
CCc1ccc2nc(NC(=O)C3CSC4(C)CCC(=O)N34)sc2c1 (configuration not stated)	–	–	?	12µM	·	·
COCCOC(=O)c1[nH]c2c(c1C)C(=O)C(C(=O)OC)C(C)C2 (configuration not stated)	3.5µM	?	16µM	9.5µM	11µM	–
O=C(/C=C/c1ccc[nH]1)c1ccccc1	?	–	–	12µM	–	–
COc1ccc(NC(=O)c2oc3c(c2C)-c2nn(Cc4ccccc4Cl)cc2CC3)cc1OC	·	·	·	–	·	·
Cc1ccc(Cn2ccc(NC(=O)c3nn(C)cc3Cl)n2)cc1	?	?	–	21µM	–	–
C=C(C[C@]1(C(=O)OC)CC2(CC=C(C)C)C(=O)C(C(=O)CC(C)C)=C(O)C(CC=C(C)C)(C1)C2=O)C(=O)OC (some centres not stated)	·	·	·	·	–	–
C[C@H]1[C@H](C)OC(=O)C[C@H](O)C[C@H](O)C[C@H](O)CC[C@H](O)[C@H](O)CC(=O)C[C@H](O)[C@H](C(=O)O)[C@H](O)C[C@H](O[C@@H]2O[C@@H](C)[C@H](O)[C@@H](N)[C@@H]2O)C=CC=CC=CC=CCCC=CC=C[C@@](C)(O)[C@H]1O	·	·	·	·	–[9.22 µM]	–[7.66 µM]
CCc1ccc(NC(=O)c2sc3nc(C)c(Cl)c(C)c3c2NC(=O)c2ccccc2OC)cc1	·	·	·	–	–	·
O=C(Cc1ccccc1)Nc1ccc(CN2CCOCC2)cc1	?	?	12µM	?	22µM	–
Cc1ccc(N2C(=O)N(CC(=O)C(C)(C)C)c3ccccc3S2(=O)=O)cc1C	·	·	·	–	·	·
O=C(c1cc(-c2cccs2)on1)N1CCN(C(c2ccccc2)c2ccccc2)CC1	–	–	–	–	–	–
SMILES	Rab9 prom act	NPC1 promoter act	ELG1 genotox	FLuc modulator	SMN2 splice up	Luc counter
Cc1ccc(Nc2cc(C)nc3nncn23)c(C)c1	·	·	·	–	–	·
Cn1c(=O)cc(OCCCC(=O)NC2CCCC2)c2ccccc21	–	–	?	–	16µM	–
Cc1nc2ccc(NC(=O)COc3cccc(F)c3)cc2s1	–	–	–	?	–	–
CCOc1ccc(NC(=O)c2ccc(CC)s2)c([N+](=O)[O-])c1	2.2µM	?	?	–	·	–
Cc1cccc(CNC(=O)c2ccc(NC(=O)N3CC(C)Sc4ccccc43)cc2)c1 (configuration not stated)	·	·	·	–	–	·
COc1ccc(C(=O)Nc2ccc(O)cc2C(=O)O)cc1	–	–	–	11µM	–	–
CC(C)(C)c1csc(NC(=O)c2ccc3nccnc3c2)n1	3.5µM	2.5µM	–	8.5µM	–	–
OCC1OC(n2cnc3c(Cl)ncnc32)C(O)C1O (configuration not stated)	·	·	·	·	–	–
COc1ccc(S(=O)(=O)N2CCC(N3CCN(Cc4ccc(F)cc4)C(=O)C3=O)CC2)cc1	·	·	·	–	·	·
CCCCC1CCC(C(=O)N2CC(=O)Nc3ccc(Cl)cc3C2c2ccc(F)cc2)CC1 (configuration not stated)	·	·	·	–	–	·
CCc1c(C)sc2c1CCN(Cc1cccc(F)c1)C2c1ccccc1 (configuration not stated)	·	·	·	–	·	·
CCOC(=O)COc1c(OC)cc(Cl)cc1C1Nc2ccccc2C(=O)N1c1cccc(C)c1 (configuration not stated)	–	–	–	–	–	–
COc1ccc(NC(=S)NC(=O)c2ccc(Br)o2)cc1	3.2µM	?	?	9.5µM	8.9µM	–
Cc1ccc(S(=O)(=O)CC(=O)c2ccccc2)cc1	–	–	–	?	–	–
O=C(COC(=O)c1cccnc1Cl)c1ccc(Cl)s1	·	·	–	·	·	·
CCOc1ccc(/C=N/NC(=O)c2ccc(Cn3cc(Br)cn3)o2)cc1	–	–	–	6.7µM	–	–
CC(=O)Nc1nonc1-c1nnc(SCC(=O)Nc2ccc(F)cc2F)n1-c1ccccc1	·	·	·	–	·	·
N#C/C(=C/c1ccc(N2CCOCC2)o1)c1nc2ccccc2[nH]1	1µM	3.5µM	2.3µM	0.54µM	2µM	–
O=C(COC(=O)c1cccnc1)c1ccc(Cl)cc1	–	–	–	11µM	–	–
NC(=O)C1CCCN(C(=O)c2ccc(-c3cccc(Cl)c3Cl)o2)C1 (configuration not stated)	?	?	?	9.5µM	·	·
CN1CCN(CC(=O)N2c3ccccc3Sc3cc4ccccc4cc32)CC1	·	·	·	·	–[9.22 µM]	–[7.66 µM]
COC(=O)c1ccccc1NC(=O)NCCc1ccccc1OC	3.98µM	3.55µM	–	?	12.6µM	–
Cc1ccc(-c2nc(CCNC(=O)C(=O)Nc3ccc(C)c(Cl)c3)cs2)cc1	·	·	·	–	·	·
Cc1ccc(OCC(=O)NC(=S)Nc2ccc(S(=O)(=O)Nc3cc(C)on3)cc2)c(Br)c1	–	–	–	1.5µM	·	·
O=C(NNc1nc(-c2ccccc2)cs1)c1ccccc1	–	–	–	?	–	–
SMILES	Rab9 prom act	NPC1 promoter act	ELG1 genotox	FLuc modulator	SMN2 splice up	Luc counter
O=C(Nc1cccc(C(F)(F)F)c1)c1ccc(Cn2cc(Br)cn2)o1	–	–	–	–	–	–
O=C(N/N=C/c1ccc(Br)s1)c1cccnc1	–	–	–	–	–	–
CCN(CC)S(=O)(=O)c1ccc2c(c1)c(=O)c(C(=O)NCc1ccccc1Cl)cn2C	·	·	·	–	–	·
Cc1ccc2nc(=O)c(NNc3ccccc3)cnc2c1	?	?	?	?	17.8µM	–
COCCNC(=O)c1ccc2c(c1)CCN2S(C)(=O)=O	–	–	–	–	–	–
COc1ccc(NS(=O)(=O)c2cc(NC(=O)c3ccncc3)ccc2N2CCOCC2)cc1	–	–	–	–	7.9µM	–
